Measurements from PubChem BioAssay (NCATS).
Records with an inconclusive call do not appear. Unmarked numbers belong to inactive results. Active and inactive are the calls of the source. Calls come from the whole dose curve; as a rule, active = well fitted curve in the direction sought with a large enough effect; inconclusive = small, poorly fitted or top-dose-only effect, or another doubt; inactive = no such curve, though single readings can be large or run the other way.

assay: qHTS for differential inhibitors of proliferation of Plasmodium falciparum line HB3 (AID 1886); conditions: Potency: Plasmodium falciparum HB3 proliferation inhibition; series mostly up to 28.7 µM; activity change, negative = inhibition: at the top concentration;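 note: parasites grown with compound for 72 h before SYBR Green readout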;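 for activity change, negative = inhibition: plate controls were vehicle for no effect and reference inhibitor for full effect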
Potency is the fitted concentration of half-maximal effect.

| Structure (SMILES) | Potency | activity change, negative = inhibition |
| --- | --- | --- |
| Oc1ccc(C2CNCc3sccc32)cc1O (stereo not given) | 11.2 µM (active) |  |
| O=S(=O)(c1cccc2c(I)cccc12)N1CCCNCC1 |  | 5.64% |
| C=CC(N)CCC(=O)O (stereo not given) |  | -6.08% |
| O=C(c1cc(O)c(O)c([N+](=O)[O-])c1)c1ccccc1F |  | -22% |
| NC(CCCP(=O)(O)O)C(=O)O (stereo not given) |  | -3% |
| Fc1cccc(/C=N/N=C/c2cccc(F)c2)c1 |  | 6.3% |
| Cn1c(=O)c2[nH]c(-c3ccccc3)nc2n(C)c1=O |  | -6.85% |
| CN1C2CCC1CC(OC(=O)C(O)c1ccccc1)C2 (stereo not given) |  | -4.68% |
| O=c1[nH]c2ccccc2n1CCCN1CCN(C(c2ccccc2)c2ccccc2)CC1 | 14.1 µM (active) |  |
| CCCCCCCCCCCCCCCCCC(=O)NCC(COP(=O)([O-])OCC[N+](C)(C)C)OCC (stereo not given) |  | -3.77% |
| COc1cc2nc(N3CCN(C(=O)OCc4ccccc4)C(C(=O)NC(C)(C)C)C3)nc(N)c2cc1OC (stereo not given) | 7.94 µM (active) |  |
| O=C(O)c1cc(=O)c2c(Cl)cc(Cl)cc2[nH]1 |  | -4.55% |
| NCCSSCCN |  | 4.16% |
| CCCN(CC1CC1)c1nc(C)nc(Nc2c(Cl)cc(Cl)cc2Cl)c1Cl | 4.47 µM (active) |  |
| OC[C@H]1O[C@@H](n2cnc3c(NC4CCCCC4)ncnc32)[C@H](O)[C@@H]1O |  | -16.4% |
| CN1CCC[C@H]1c1cccnc1 |  | -1.57% |
| COc1cc(C(O)CO)ccc1OS(=O)(=O)O (stereo not given) |  | -6.03% |
| CCCCCCCCCCCCCCCCCCNC(=O)OCC(COP(=O)([O-])OCC[n+]1ccsc1)OC (stereo not given) | 11.2 µM (active) |  |
| N[C@@H](CC(=O)O)C(=O)O |  | 2.52% |
| CN1CCc2cc(O)c(O)cc2C(c2ccccc2)C1 (stereo not given) | 12.6 µM (active) |  |
